Most compounds without a hit are left out; they make up all but 2.2% or so of the library.
Mito fusion yeast: inhibitors of mitochondrial division or activators of mitochondrial fusion; S. cerevisiae fusion-defective mutant growth rescue, CellTiterGlo 48 h; Potency, µM (doses to about 46.1 µM), without a hit: at the highest dose growth rescue (activation), usual class: activators; hit rate 0.23% among 320,000; AID 485298; further: % of control where 0% means no effect; nearly all actives have a fitted effect of over 45% in size
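S. cerevisiae fusion-defective temperature-sensitive mutants (e.g. fzo1-1, mgm1-5) grown 48 h at 37C in YPEG (ethanol/glycerol non-fermentable) medium with 23 nl compound per well; growth rescue read as CellTiterGlo luminescence.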
Abeta rescue: restores growth of yeast expressing A-beta42 peptide | yeast expressing A-beta42, growth rescue, OD600, 48 h; response scale: 0% DMSO, 100% iron-clioquinol control | Potency, µM (series often up to 46.1 µM), actives largely listed as activators | hit rate 0.063% among 410,000; further: nearly all actives have a fitted effect of over 55% in size
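Yeast growth medium received pinned compounds, then yeast cells expressing toxic A-beta were added; plates incubated at 30 C for 48 hr. Growth read as absorbance at 600 nm, normalized to DMSO and equimolar FeCl3 plus clioquinol controls.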
TDP43 rescue: inhibitors of TDP-43 toxicity in yeast; TDP-43 expressing yeast growth rescue, BacTiter-Glo, 24 h; Potency, µM (series often up to 46.1 µM), for inactives: at the highest dose growth rescue (activation), most hits filed as activators; hit rate 1.8% among 410,000; AID 652104; further: % of control where 0% means no effect; nearly all actives have a fitted effect of over 50% in size
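In this qHTS, compounds that restore growth of yeast expressing TDP-43 appear as activators. Cells (OD600=0.02, galactose medium, raffinose-pregrown) are incubated with compound 24 hr at 30 deg C and growth is quantified by BacTiter-Glo.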
ERG-DNA inh: ERG Ets/DNA interaction inhibition. AID 624246. hit rate 0.028% among 370,000. fluorescence polarization, His-ERG Ets domain / labelled DNA. P11308. Potency, µM (highest dose often 76.9 µM), inactives show at the highest dose FP activity, negative = inhibition, actives largely listed as inhibitors; active means well fitted inhibition curve with a large enough effect in the polarisation, with a control signal flat; inconclusive means small, poorly fitted or top-dose-only effect, or effect the other way, or a change in a side signal; inactive means no such curve, though single readings can be large or run the other way; the % refers to the polarisation;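 further: polarization taken with two DNA probes labelled with fluorescein and Texas red; % of control where 0% means no effect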
Target sequence (P11308 whole entry, looked up, the tested form may be a part): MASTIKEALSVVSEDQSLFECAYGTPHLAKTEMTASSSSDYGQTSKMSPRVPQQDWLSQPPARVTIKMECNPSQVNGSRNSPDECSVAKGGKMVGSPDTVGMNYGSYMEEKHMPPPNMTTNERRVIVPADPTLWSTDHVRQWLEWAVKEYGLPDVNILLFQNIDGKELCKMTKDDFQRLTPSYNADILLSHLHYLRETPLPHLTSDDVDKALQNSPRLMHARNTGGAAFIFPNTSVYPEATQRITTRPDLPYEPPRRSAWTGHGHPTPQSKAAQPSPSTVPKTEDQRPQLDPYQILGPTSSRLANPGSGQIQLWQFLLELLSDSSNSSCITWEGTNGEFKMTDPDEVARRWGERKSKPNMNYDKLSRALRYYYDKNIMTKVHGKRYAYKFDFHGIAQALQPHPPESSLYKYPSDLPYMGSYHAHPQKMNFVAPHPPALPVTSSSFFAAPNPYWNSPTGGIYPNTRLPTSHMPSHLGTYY
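His-tagged ERG Ets domain (1 uM in the protein solution; 300mM KCl, 50mM Tris-HCl, 1mM EDTA, 1mM DTT, pH 7.5) received compound, then a probe mix of 5 nM fluorescein-DNA and 100nM Texas-615-DNA. Fluorescence polarization was read for both dyes.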
aSyn yeast inh: rescues yeast growth from alpha-synuclein toxicity | Yeast expressing alpha-synuclein, growth rescue, BacTiter-Glo, 24 h | Potency, µM (titrated, usually from 46.1 µM), without a hit: at the highest dose growth rescue (activation), hits mostly activators | hit rate 0.14% among 370,000 | AID 652106; further: % of control where 0% means no effect; nearly all actives have a fitted effect of over 65% in size
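Readout is rescue of growth in alpha-synuclein-expressing yeast, so inhibitors of toxicity appear as activators. Growth after 24 hr at 30 deg C in galactose medium is quantified by luminescence.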
FUS suppressor: rescues growth of FUS-expressing yeast; S. cerevisiae FUS-expressing, growth rescue, OD600, 24 h; Potency, µM (doses to about 76.6 µM), hits mostly activators; hit rate 0.24% among 390,000; AID 1347120;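 further: plate controls were DMSO vehicle for no effect and reference control for full effect; nearly all actives have a fitted effect of over 55% in size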
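Quantitative HTS measuring growth restoration of FUS-toxic yeast. Galactose-induced cells (OD 0.005) were exposed 24hr at 30C to compounds at several concentrations, then absorbance at 600 nm was recorded.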
The depositor's hits bear a star; i = inactive; ? = inconclusive; nt = not tested or not shown; [ ] = remark or other dose. Unless noted, the call rests on the fitted dose curve; in most records, active means well fitted curve in the direction sought with a large enough effect; inconclusive means small, poorly fitted or top-dose-only effect, or another doubt; inactive means no such curve, though single readings can be large; an effect the other way counts as inactive or inconclusive. Potency means the concentration at half of the fitted maximal effect.

SMILES	Mito fusion yeast	Abeta rescue	TDP43 rescue	ERG-DNA inh	aSyn yeast inh	FUS suppressor
O=C(N=c1ccn(-c2nc3ccccc3nc2NS(=O)(=O)c2ccc(Cl)cc2)cc1)c1ccccc1Cl	-2%	nt	nt	nt	nt	nt
C[C@@]12C(=O)Nc3ccc(Cl)cc3C(=O)N1[C@H]1c3cc(Br)ccc3OC[C@@H]1[C@@H]2c1ccccc1	nt	i	10%	1%	10%	28µM*
COc1ccc(NC(=O)CN(C)C(=O)c2cn(-c3ccccc3)nc2-c2ccc(F)cc2)cc1	25%	i	25µM*	1%	-11%	?
COc1cc2c(cc1OC)n(CC(=O)Nc1ccccc1)c(=O)n1nc(-c3ccccc3)nc21	nt	i	27%	-8%	nt	i
Cc1cc(C)cc(NS(=O)(=O)c2cnc(Cl)c(Cl)c2)c1	25%	i	35µM*	-1%	15%	i
Cc1cccc(-n2nc([N+](=O)[O-])c(=NCc3cccnc3)n2O)c1	5%	i	?	3%	-12%	i
C[C@]1(C2CCCC2)Cc2cc(OCC(=O)O)c(Cl)c(Cl)c2C1=O	nt	i	8%	6%	4%	i
COc1ccc(CN(CC2CCC(C(=O)O)CC2)C(=S)Nc2cc(C)ccc2C)cc1 (centres undefined)	1%	i	22µM*	9%	10%	i
CCCSc1nnc(-c2ccco2)n1C	nt	nt	nt	nt	nt	i
CCOC(=O)C1CCN(C(=O)c2cc3cc(Cl)ccc3[nH]2)CC1	-11%	i	16µM*	-2%	1%	i
O=C(Nc1ccccc1Br)C1CCCN(S(=O)(=O)c2cccc3nsnc23)C1 (centres undefined)	nt	i	?	0%	nt	i
COc1cccc(NC(=O)C(=O)NCCc2sc(-c3cccc(C)c3)nc2C)c1	nt	i	15%	0%	-15%	i
COC(=O)[C@]12C[C@H](CC(=O)N3CCCC3)C(=O)N(Cc3ccccc3)C1=C[C@H](COCc1ccccc1)O[C@@H]2C	nt	nt	nt	nt	nt	i
O=C(Cn1ncc2c3ccccc3n(Cc3cccc(Cl)c3)c2c1=O)NCCCN1CCCCC1	nt	i	6%[9.22 µM]	7%	nt	i
COc1ccc(Cl)cc1NC(=O)c1cc2c(=O)n3ccccc3nc2s1	nt	i	0%	-4%	nt	i
CCCn1nc(C(=O)NC2CC2)c2ccccc2c1=O	1%	i	9%	-8%	0%	i
COC(=O)[C@]12C=CCN1[C@@H](c1ccc(Cl)cc1)c1c(c3ccccc3n1S(=O)(=O)c1ccc(C)cc1)C2	nt	nt	nt	nt	nt	i
CC1=CC2=NC(=O)/C(=C\c3cccn3CCOc3cc(C)cc(C)c3)C(=N)N2O1	20µM*	i	?	16%	9%	i
N=C(N)SCCc1ccc(CCSC(=N)N)cc1	21µM*	nt	nt	nt	?	nt
O=C(COC(=O)c1ccc(-c2ccc([N+](=O)[O-])cc2)o1)NC(=O)NC1CCCCC1	13%	?	13%	11%	9%	nt
CCN(CC)CC(=O)Nc1ccc(C)cc1C(=O)c1ccccc1	-1%	i	6%	6%	4%	i
Cc1ccc(C(=O)c2coc3ccc(O)c(Cl)c23)cc1	7%	i	16µM*	8%	-16%	i
CCCCCC1CCC(c2n[nH]c(=S)n2C)CC1 (centres undefined)	?	?	14µM*	-7%	8%	i
COC1=C(OC)C(=O)C(Sc2ccc3ccccc3c2)=CC1=O	nt	i	?	-1%	14µM*	nt
O=C(N=c1ccn(-c2nc3ccccc3nc2NS(=O)(=O)c2ccccc2)cc1)c1ccccc1Cl	3%	nt	7%	10%	-1%	25µM*
CCOc1cc(C)c(S(=O)(=O)N2CCCCC2)cc1C	?	?	?	-1%	16µM*	i

Source: PubChem BioAssay
